The source made the active and inactive calls.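 How the source made its calls, unless noted: active means visual image review flags a hit and inhibition of aggregation exceeds 20%; inconclusive means visual hit but inhibition at or below 20%; inactive means no hit on visual image review.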
Assays:
[1] = inhibitors of TNFa-induced NFkB p65 translocation, primary screen, imaging, HUVEC, MLSMR starter and 10KST1 sets (AID 438;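 active means inhibition above 20% together with a positive visual image hit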;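 further: compound added about 3h40 before a 20 min TNFalpha stimulation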;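 on inhibition: signal is the nuclear over cytoplasmic p65 intensity ratio per well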); conditions: HUVEC TNFa-induced p65 nuclear translocation; cell count: measured here: nuclei count (cytotoxicity indicator), at 2.08 µM; inhibition: at 2 µM, stronger effect = higher value, 0% TNFa-plus-vehicle, 100% no-TNFa wells
[2] = inhibitors of mutant huntingtin aggregation, primary screen, imaging, exon1htt(103Q)mCFP cells, high-content imaging (AID 483); conditions: exon1htt(103Q)mCFP cell line, aggregate imaging, at 2 µM; inhibition of aggregation: stronger effect = higher value; nuclei count: measured here: cell count, toxicity;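 further: compound exposure lasted 3 days before fixation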;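 on nuclei count: percent of the per-plate median nuclei count of sample wells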
[3] = inhibitors of E-selectin induction by TNFa, primary screen, imaging, HUVEC, immunofluorescence, MLSMR starter and 10KST1 sets (AID 487;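 active means visually confirmed hit in the image check and inhibition above 20%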;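 on inhibition: signal is fraction of cell area covered by stained E-selectin grains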;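 on nuclei count: 100% = median nuclei count of all wells on the same plate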); conditions: HUVEC TNFalpha-induced E-selectin immunofluorescence imaging, at 2 µM; inhibition: stronger effect = higher value; nuclei count: measured here: cell number, toxicity
[4] = molecular target: Voltage-gated potassium channel subunit beta-2 (Rattus norvegicus) (UniProt P62483); test: KvBeta enzyme negative modulators, primary screen, biochemical, NADPH fluorescence (AID 622;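 active means fluorescence slope higher than the sample average by over 3 SD, cut at about -0.22 in these data, passing the limit was not always enough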;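 further: slope of raw intensity against log time taken from 70 to 1610 s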); conditions: recombinant KvBeta, 4-cyanobenzaldehyde reduction, at 10 µM, stronger effect = higher value
[5] = molecular target: Voltage-gated potassium channel subunit beta-2 (Rattus norvegicus) (UniProt P62483); test: KvBeta positive modulators, primary screen, biochemical, NADPH fluorescence (AID 623;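 active means NADPH fluorescence slope more negative than the mean of all samples by about 3 SD, 99.7% confidence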;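 further: fluorescence intensity change per second fitted from 20 to 320 s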); conditions: Recombinant KvBeta, NADPH fluorescence decrease slope, 10 min; at 10 µM; stronger effect = lower value
[6] = molecular target: Alpha-2C adrenergic receptor (Homo sapiens) (UniProt P18825); test: modulators of alpha2C/GIRK thallium flux, primary screen, cell-based, HEK293 alpha2C/GIRK1/2 (AID 624;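 active means fluorescence slope after compound addition differing from the mean of all screened samples at 99.7% confidence, in either direction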;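 further: slope of fluorescence ratio to pre-addition baseline per second over 15 to 24 s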); conditions: thallium flux BTC fluorescence, at 10 µM, actives lie on both sides
[7] = inhibitors of Sendai virus-induced IRF3 signaling, primary screen, TLR/RLR signaling modifier project, cell-based, Sendai virus stimulus, luciferase, 10K MLSCN set (AID 602276;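 active means inhibition at or above 50% at 10 µM; inactive means inhibition below 50%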;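 further: firefly luciferase from ISG56 promoter only with Renilla not read in this screen; 0% = Sendai virus plus DMSO and 100% = medium plus DMSO without virus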); conditions: HEK293 RL24 IRF3 luciferase reporter, at 10 µM, stronger effect = higher value
[8] = inhibitors of poly I:C-induced TLR3 signaling, primary screen, cell-based, poly I:C stimulus, luciferase, 10K MLSCN set (AID 602277;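 active means inhibition of the reporter signal at or above 50%; inactive means inhibition below 50%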); conditions: HEK293-TLR3 RL24 IRF3 luciferase reporter, at 10 µM, stronger effect = higher value

Alpha-2C adrenergic receptor (Homo sapiens), sequence (P18825 whole entry, looked up): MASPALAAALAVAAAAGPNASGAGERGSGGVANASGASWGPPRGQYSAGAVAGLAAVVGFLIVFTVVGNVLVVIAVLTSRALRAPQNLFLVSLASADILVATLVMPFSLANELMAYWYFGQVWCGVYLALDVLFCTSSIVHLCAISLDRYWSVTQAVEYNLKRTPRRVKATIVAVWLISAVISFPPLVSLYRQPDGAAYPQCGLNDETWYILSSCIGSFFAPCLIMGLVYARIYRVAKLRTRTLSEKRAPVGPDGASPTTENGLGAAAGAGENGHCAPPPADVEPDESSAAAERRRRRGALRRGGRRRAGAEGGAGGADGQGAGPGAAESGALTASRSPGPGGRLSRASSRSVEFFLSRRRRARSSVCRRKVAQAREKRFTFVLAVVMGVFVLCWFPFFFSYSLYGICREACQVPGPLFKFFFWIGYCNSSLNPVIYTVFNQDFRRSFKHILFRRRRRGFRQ
Voltage-gated potassium channel subunit beta-2 (Rattus norvegicus), sequence (P62483 whole entry, looked up): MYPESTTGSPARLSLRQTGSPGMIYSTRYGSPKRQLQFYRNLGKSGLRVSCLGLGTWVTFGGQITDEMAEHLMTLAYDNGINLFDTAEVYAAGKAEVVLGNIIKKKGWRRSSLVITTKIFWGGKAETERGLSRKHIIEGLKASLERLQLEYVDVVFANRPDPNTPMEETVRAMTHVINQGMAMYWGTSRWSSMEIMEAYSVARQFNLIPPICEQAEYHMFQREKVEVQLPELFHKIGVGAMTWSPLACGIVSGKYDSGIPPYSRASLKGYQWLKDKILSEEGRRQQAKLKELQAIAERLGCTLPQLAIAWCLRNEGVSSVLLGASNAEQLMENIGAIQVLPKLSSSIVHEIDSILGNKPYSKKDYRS

Row | SMILES | cell count [1] | inhibition [1] | inhibition of aggregation [2] | nuclei count [2] | inhibition [3] | nuclei count [3] | fluorescence slope [4] | NADPH fluorescence slope [5] | slope [6] | inhibition [7] | inhibition [8]
1 | O=C(CCCN1C(=O)c2ccccc2C1=O)NCc1cccnc1 | 709 | -7.1% (inactive) | -4.8% (inactive) | 102% | -120% (inactive) | 134% | -0.42 (inactive) | -2.4e-06 (inactive) | 0.00753 (inactive) | 8.03% (inactive) | 8.47% (inactive)
2 | CN1C(=O)C(O)(CC(=O)c2ccc3c(c2)OCO3)c2ccccc21 (stereo not drawn) | 340 | 6% (inactive) | -7.9% (inactive) | 105% | -11.1% (inactive) | 108% | -0.457 (inactive) | 6.3e-06 (inactive) | 0.00347 (inactive) | 4.81% (inactive) | 32.2% (inactive)
3 | CCOc1cc(NC(=O)c2ccco2)c(OCC)cc1NC(=O)COc1ccccc1C | 388 | 0% (inactive) | -11.9% (inactive) | 107% | -74.7% (inactive) | 129% | -0.00358 (active) | 3.9e-06 (inactive) | 0.00663 (inactive) | -1.87% (inactive) | -75.9% (inactive)
4 | CS(=O)(=O)NCc1nnc(SCC(=O)NC2CCCCC2)n1-c1ccc(F)cc1 | 820 | -5.5% (inactive) | -0.9% (inactive) | 111% | -5.8% (inactive) | 128% | -0.388 (inactive) | -5.9e-05 (inactive) | 0.00498 (inactive) | 16.2% (inactive) | 26.3% (inactive)
5 | O=C(CSc1nnc(Cn2c(=O)sc3ccccc32)n1-c1ccccc1)Nc1nccs1 | 645 | 1.8% (inactive) | 9.1% (inactive) | 110% | -7.4% (inactive) | 104% | -0.58 (inactive) | -2.9e-05 (inactive) | 0.00712 (inactive) | 2.86% (inactive) | 16.4% (inactive)
6 | CCCCCCNC(=O)c1c(N)n(/N=C/c2ccco2)c2nc3ccccc3nc12 | 602 | 11.2% (inactive) | -16.8% (inactive) | 79.6% | 26.4% (inactive) | 104% | -0.251 (inactive) | -6e-06 (inactive) | 0.00525 (inactive) | 11.1% (inactive) | 8.29% (inactive)
7 | Cc1cnc(C(=O)Nc2ccc(N3CCN(C(=O)OC(C)(C)C)CC3)cc2)cn1 | 316 | 8.7% (inactive) | -7.1% (inactive) | 4.4% | -1.6% (inactive) | 93.1% | -0.636 (inactive) | -3.5e-05 (inactive) | 0.00617 (inactive) | -2.13% (inactive) | 6.1% (inactive)
8 | Cc1c(C(=O)NCc2ccoc2)oc2ccc3c(c12)C(=O)CC(C)(C)O3 | 214 | 7.4% (inactive) | -2.1% (inactive) | 78.2% | 7.9% (inactive) | 103% | -0.531 (inactive) | 1.8e-05 (inactive) | 0.00522 (inactive) | -46% (inactive) | -231% (inactive)
9 | CCn1c(SCC(=O)Nc2ccc3c(c2)OCO3)nc2c(c1=O)SC(C)C2 (stereo not drawn) | 496 | 9.6% (inactive) | 4% (inactive) | 111% | 15.4% (inactive) | 95.3% | -0.561 (inactive) | -5e-05 (inactive) | 0.00661 (inactive) | -0.539% (inactive) | 16.9% (inactive)
10 | COc1ccc(-n2c(N)c(C(=O)NCc3ccco3)c3nc4ccccc4nc32)c(OC)c1 | 737 | -6% (inactive) | -0.1% (inactive) | 97.9% | 27.3% (inactive) | 102% | -0.246 (inactive) | -4.5e-06 (inactive) | 0.00521 (inactive) | 6.27% (inactive) | 7.88% (inactive)
11 | NS(=O)(=O)c1ccc(CCNC(=O)CCC2COc3ccccc3O2)cc1 (stereo not drawn) | 535 | -8.3% (inactive) | -5.3% (inactive) | 98.4% | -20.9% (inactive) | 90.3% | -0.564 (inactive) | 3.4e-06 (inactive) | 0.00562 (inactive) | 15.7% (inactive) | 18.3% (inactive)
12 | CC(=O)c1ccc(OCC(O)CN2CCN(Cc3ccc4c(c3)OCO4)CC2)cc1 (stereo not drawn) | 522 | 4.5% (inactive) | -3.8% (inactive) | 87.9% | -33.9% (inactive) | 108% | -0.536 (inactive) | -4.2e-05 (inactive) | 0.0062 (inactive) | 11.6% (inactive) | 40.6% (inactive)
13 | COCc1nnc(NS(=O)(=O)c2ccc(Br)cc2)s1 | 757 | -12.1% (inactive) | 13.5% (inactive) | 102% | 30.4% (inactive) | 90.2% | -0.362 (inactive) | 4.4e-05 (inactive) | 0.00659 (inactive) | 18.1% (inactive) | 19.6% (inactive)
14 | COc1ccc(NC(=O)C2Cc3ccccc3C(=O)O2)cc1 (stereo not drawn) | 642 | 0.3% (inactive) | 15.6% (inactive) | 105% | -19.3% (inactive) | 120% | -0.427 (inactive) | -6e-05 (inactive) | 0.00562 (inactive) | -11.7% (inactive) | -23.5% (inactive)
15 | COc1ccc(OC)c(-n2nnnc2SCC(=O)NCc2ccc3c(c2)OCO3)c1 | 324 | -12.5% (inactive) | -18.9% (inactive) | 101% | -26.8% (inactive) | 109% | -0.604 (inactive) | -1.7e-05 (inactive) | 0.00401 (inactive) | 18% (inactive) | -14.2% (inactive)
16 | COc1ccc(N2C(=O)C3C4C=CC(C4)C3C2=O)nn1 (stereo not drawn) | 719 | -5.5% (inactive) | -9.5% (inactive) | 100% | -182% (inactive) | 142% | -0.44 (inactive) | -0.000108 (inactive) | 0.00628 (inactive) | 11.4% (inactive) | 23.1% (inactive)
17 | O=C(CN(Cc1cccs1)C(=O)CNS(=O)(=O)c1ccccc1)NCc1ccco1 | 473 | -4.2% (inactive) | -5% (inactive) | 104% | -65.9% (inactive) | 98.5% | -0.594 (inactive) | 3.8e-05 (inactive) | 0.00631 (inactive) | -8.34% (inactive) | -2.97% (inactive)
18 | O=c1oc2c3c4c(cc2cc1-c1nc2ccccc2[nH]1)CCCN4CCC3 | 451 | 5.9% (inactive) | 94.7% [may fluoresce] (active) | 112% | -25.7% (inactive) | 121% | -0.308 (inactive) | 1.6e-05 (inactive) | 0.00239 (inactive) | -24.1% (inactive) | -107% (inactive)
19 | O=C(CSc1nc2ccccc2o1)NC(=O)NCc1ccco1 | 342 | -1.8% (inactive) | -12.3% (inactive) | 94.8% | -31.1% (inactive) | 112% | -0.333 (inactive) | -3.3e-05 (inactive) | 0.00371 (inactive) | -2.31% (inactive) | 12.3% (inactive)
20 | CCn1nnnc1SCC(=O)Nc1nc(-c2cccs2)cs1 | 327 | -8.9% (inactive) | 9.4% (inactive) | 100% | -63.9% (inactive) | 104% | -0.491 (inactive) | -4.6e-05 (inactive) | 0.00497 (inactive) | 15.8% (inactive) | 20.5% (inactive)
21 | O=C(CN1C(=O)CSC1=O)Nc1ccc(N2CCOCC2)cc1 | 700 | -1% (inactive) | 15.2% (inactive) | 110% | -27.8% (inactive) | 113% | -0.544 (inactive) | -2.2e-05 (inactive) | 0.00569 (inactive) | -8.99% (inactive) | -8.78% (inactive)
22 | CC(C)CCNC(=O)C(c1ccco1)N(CC1CCCO1)C(=O)Cn1nnc2ccccc21 (stereo not drawn) | 393 | 10.3% (inactive) | 5.4% (inactive) | 104% | -72.5% (inactive) | 103% | -0.612 (inactive) | -4.6e-05 (inactive) | 0.00382 (inactive) | 8.01% (inactive) | 16.4% (inactive)
23 | Cc1cnc(NC(=O)CSc2nc3ccccc3c(=O)[nH]2)s1 | 281 | 8.9% (inactive) | -0.5% (inactive) | 99.4% | 65% (active) | 98.4% | -0.427 (inactive) | 5.1e-05 (inactive) | 0.00477 (inactive) | 2.98% (inactive) | -0.232% (inactive)
24 | COc1ccccc1OCc1ccc(C(=O)Nc2ccncc2)o1 | 729 | -7.3% (inactive) | -9.4% (inactive) | 83.1% | -69% (inactive) | 120% | -0.508 (inactive) | -5.2e-05 (inactive) | 0.00528 (inactive) | 8.87% (inactive) | -20.1% (inactive)
25 | O=C1OCCC1Sc1ncnc2sc3c(c12)CCC3 (stereo not drawn) | 755 | -6.2% (inactive) | 4.8% (inactive) | 84.1% | -9.4% (inactive) | 111% | -0.412 (inactive) | 4.3e-06 (inactive) | 0.00667 (inactive) | 9.45% (inactive) | 17% (inactive)
26 | O=C(NCc1ccccc1)C1CCN(S(=O)(=O)N2CCCCCC2)CC1 | 639 | 0% (inactive) | -6.3% (inactive) | 106% | -19.7% (inactive) | 112% | -0.473 (inactive) | 5.6e-05 (inactive) | 0.00906 (inactive) | -9.73% (inactive) | -4.63% (inactive)
27 | Cn1nc(-c2ccc(N3CCCCC3)c(NC(=O)c3ccco3)c2)c2ccccc2c1=O | 672 | -15.6% (inactive) | -14.2% (inactive) | 62.8% | 32.2% (inactive) | 84.4% | -0.5 (inactive) | -5.2e-06 (inactive) | 0.00571 (inactive) | 13.4% (inactive) | 75.2% (active)
28 | O=C(CCn1c(=O)c2ccccc2n(CC(=O)NCCC2=CCCCC2)c1=O)NCc1ccco1 | 596 | -10.9% (inactive) | 25.7% (inactive) | 102% | -9.8% (inactive) | 82% | -0.558 (inactive) | -3e-05 (inactive) | 0.00599 (inactive) | -4.87% (inactive) | 10.3% (inactive)

Reference: PubChem BioAssay
